Measurements published in ChEMBL document CHEMBL5308504, “Tm Shift (DSF) assay results for EUbOPEN Chemogenomics Library” (2023).

How the values were obtained:
[1] = target: Bromodomain-containing protein 4 (Homo sapiens) (UniProt O60885); conditions: Compound concentration 20.0 uM, Protein concentration 2.0 uM, Result type QC Liability
[2] = target: T1, Transcription intermediary factor 1-alpha (Homo sapiens) (UniProt O15164); conditions: Compound concentration 20.0 uM, Protein concentration 2.0 uM, Result type QC Liability
T1 sequence (whole entry): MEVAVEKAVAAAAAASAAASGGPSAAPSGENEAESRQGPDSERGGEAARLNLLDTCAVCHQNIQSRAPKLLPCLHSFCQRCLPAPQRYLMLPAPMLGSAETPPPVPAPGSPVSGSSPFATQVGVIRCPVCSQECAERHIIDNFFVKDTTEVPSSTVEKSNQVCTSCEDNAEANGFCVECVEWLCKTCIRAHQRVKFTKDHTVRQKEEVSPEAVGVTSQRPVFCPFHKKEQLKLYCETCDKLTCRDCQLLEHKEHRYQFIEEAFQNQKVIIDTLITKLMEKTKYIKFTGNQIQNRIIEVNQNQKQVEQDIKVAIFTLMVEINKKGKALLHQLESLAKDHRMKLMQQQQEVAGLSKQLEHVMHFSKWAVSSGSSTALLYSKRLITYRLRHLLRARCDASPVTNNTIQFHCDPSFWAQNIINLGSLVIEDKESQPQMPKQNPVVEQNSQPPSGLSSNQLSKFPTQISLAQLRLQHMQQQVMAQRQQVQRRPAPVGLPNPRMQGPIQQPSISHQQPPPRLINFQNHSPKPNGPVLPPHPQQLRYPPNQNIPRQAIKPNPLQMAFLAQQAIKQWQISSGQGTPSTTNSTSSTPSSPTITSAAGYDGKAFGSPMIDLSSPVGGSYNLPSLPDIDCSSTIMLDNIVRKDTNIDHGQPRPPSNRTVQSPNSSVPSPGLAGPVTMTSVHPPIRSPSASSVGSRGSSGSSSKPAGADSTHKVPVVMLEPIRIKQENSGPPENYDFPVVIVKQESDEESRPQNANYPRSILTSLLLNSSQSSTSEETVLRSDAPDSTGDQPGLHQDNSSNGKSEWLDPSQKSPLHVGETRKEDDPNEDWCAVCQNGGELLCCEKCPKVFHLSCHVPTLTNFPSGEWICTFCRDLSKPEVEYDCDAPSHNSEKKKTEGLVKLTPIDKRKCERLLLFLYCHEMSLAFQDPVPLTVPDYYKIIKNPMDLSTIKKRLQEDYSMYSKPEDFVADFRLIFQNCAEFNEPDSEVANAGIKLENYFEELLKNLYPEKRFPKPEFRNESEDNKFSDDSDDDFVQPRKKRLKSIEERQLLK

SMILES	ΔTm [1] [°C]	ΔTm [2]
COc1c(OCCCN2CCOCC2)ccc2c1N=C(NC(=O)c1cnc(N)nc1)N1CCN=C21	-0.74	-2.86 °C
Cc1cnc(-c2cnc(NCCNc3ccc(C#N)cn3)nc2-c2ccc(Cl)cc2Cl)[nH]1	-2.28	-0.78 °C
CN1CCc2cc(Nc3ncc(C(F)(F)F)c(NCc4cc[nH]n4)n3)ccc2C1	-1.83	-1.85 °C
CN(C)[C@H]1CCN(c2cc(C(F)(F)F)c(C#N)c(Nc3cccc(CCC(=O)O)c3)n2)C1	-0.8	0.26 °C
CNC(=O)c1c(F)cccc1Nc1nc(Nc2cc3c(cc2OC)CCN3C(=O)CN(C)C)nc2[nH]ccc12	-1.02	-1.89 °C
Nc1ncc2c(n1)-c1c([nH]c3ccc(C4=CCOCC4)cc13)CCC2	-0.2	0.27 °C
Cc1cc(-c2cnc(N)c3c(-c4ccc5scnc5c4)csc23)n(C)n1	-1.04	-1.95 °C
CCOc1cc(CC(=O)N[C@@H](CC(C)C)c2ccccc2N2CCCCC2)ccc1C(=O)O	-0.4	-1.24 °C
O=C(CNCc1cc2ccccc2[nH]1)N[C@H]1CC[C@@H](c2nc3ccccc3[nH]2)CC1	-0.08	-0.53 °C
O=C1NC(=NCc2cccs2)SC1=Cc1ccc2ncccc2c1	0.38	-1.13 °C
COc1cc2ncnc(Nc3ccc4c(cnn4Cc4ccccc4)c3)c2cc1OC	-0.65	-2.15 °C
COc1ccc(Br)cc1S(=O)(=O)NC(=O)/C=C/c1cc(Cl)ccc1Cc1ccc2ccccc2c1	-4.74	-0.55 °C
O=C(NCCN1CCOCC1)c1ccc2nn(CCOc3ccc(Cl)cc3)cc2c1	0.04	0.35 °C
COc1cc2c(NC3CCN(C(C)C)CC3)nc(C3CCCCC3)nc2cc1OCCCN1CCCC1	-2.43	-2.96 °C
CCN1CCN(Cc2ccc(C(=O)Nc3ccc(C)c(Oc4ccc5c(c4)CC(=O)N5)c3)cc2C(F)(F)F)CC1	-2.44	-3.11 °C
O=C(Cc1ccccc1)Nc1nnc(N2CC[C@@H]3[C@H]2CN3c2cccnn2)s1	-3.72	-3.22 °C
C[C@@H]1CN(CC(=O)N2CC(C)(C)c3nc(CO)c(Cc4ccc(F)cc4)cc32)[C@@H](CN2CCOC[C@H]2C)CN1	-1.96	-0.43 °C
Cc1nn(-c2nc3ccc(Cl)c(Cl)c3[nH]2)c(O)c1C1OC(=O)c2ccccc21 (centres undefined)	-4.43	-1.16 °C
CC(C)C[C@H](NC(=O)[C@@H](O)[C@H](N)Cc1ccccc1)C(=O)O	-0.66	-0.82 °C
CNC(=O)c1ccc(C)c(-n2c(C)cc(OCc3ccc(F)cc3F)c(Br)c2=O)c1	-1.55	-2.58 °C
N=C(N)NCCC[C@@H](NC(=O)C(c1ccccc1)c1ccccc1)C(=O)NCc1ccc(CNC(N)=O)cc1	0.42	0.26 °C
CSc1ccc(C(=O)/C=C/c2cc(C)c(OC(C)(C)C(=O)O)c(C)c2)cc1	-3.49	-3.46 °C
CCc1nc(-c2cccc(C)c2)c(-c2ccncc2)s1	0.55	-3.01 °C
CCn1c(CNC(=O)c2ncc(C)nc2N)[n+](CC)c2ccc(C(=O)N(C)CCN(C)C)cc21	-1.53	-0.01 °C
COc1ccc2c(O[C@@H]3C[C@H]4C(=O)N[C@]5(C(=O)O)CC5/C=C\CCCCC[C@H](NC(=O)OC5CCCC5)C(=O)N4C3)cc(-c3csc(NC(=O)C(C)C)n3)nc2c1C (some centres undefined)	–	0.14 °C [middle of 4 runs]
Cc1nccc(COC(=O)N2C[C@@H]3[C@@H](CNC(=O)c4ccc5[nH]nnc5c4)[C@@H]3C2)n1	-4.78	0.34 °C
COc1cc(C(N)=O)ccc1Nc1ncc2c(n1)N(CCC(C)C)[C@H](C)C(=O)N2C	6.98	-0.48 °C
CC(C)Oc1ccc(Cc2ccc(NC3=NCCN3)cc2)cc1	-1.86	-0.24 °C
CCCN1C(=O)c2ccc(Cl)cc2Nc2ncccc21	0.34	0.51 °C
O=C(O)/C=C/c1ccc(Cn2ccnc2)cc1	-0.17	-0.33 °C
